# The list is not random: actives were taken first. Their share in the collection is about 12%.
# SARS PLP yeast – SARS-CoV PLP inhibition in yeast. hit rate 0.19% among 330,000. Potency, µM (top dose mostly 32.9 µM), for the others: at the highest dose activity, positive = growth rescue, hits mostly activators. S. cerevisiae expressing SARS-CoV PLpro, growth rescue; calls by dose curve; further: 0% is about no effect; nearly all actives have a fitted effect of over 55% in size
# Pf growth 96h – inhibits malaria parasite growth, 96 h; P. falciparum luciferase reporter growth, 96 h; Potency, µM (top dose mostly 28.7 µM), without a hit: at the highest dose activity change, negative = inhibition, actives largely listed as inhibitors; hit rate 6.9% among 320,000; AID 504834; further: on the % scale 0 is the no-effect control and ±100 the full control effect
#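 Parasite growth measured via integrated firefly luciferase reporter in P. falciparum. Infected erythrocytes at 2% hematocrit, 0.05% parasitemia final were treated 96 hours at 37 C under 5% CO2, and luminescence was read.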
# Sm TGR inh – blocks Schistosoma mansoni thioredoxin glutathione reductase; Q962Y6; purified TGR, DTNB reduction, TNB absorbance 405 nm; Potency, µM (doses to about 114 µM), without a hit: at the highest dose activity change, negative = inhibition, most hits filed as inhibitors; hit rate 3% among 360,000; further: on the % scale 0 is the no-effect control and ±100 the full control effect; nearly all actives have a fitted effect of over 60% in size
#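 Kinetic colorimetric format: TGR-catalysed, NADPH-driven DTNB reduction monitored via TNB absorbance. Enzyme dispensed at 20 nM; compound exposure 15 min at room temperature before reaction start.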
# Pf growth 48h – inhibits P. falciparum growth in the first generation, 48 h; Potency, µM (top dose mostly 28.7 µM), for the others: at the top dose activity change, negative = inhibition, actives largely listed as inhibitors; P. falciparum luciferase growth in erythrocytes, 48 h; hit rate 5.9% among 310,000; further: on the % scale 0 is the no-effect control and ±100 the full control effect
#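 Compounds are pin-transferred into medium, infected erythrocytes (2% hematocrit, 0.1% parasitemia final) are added, and plates sit one parasite generation at 37 C in 5% CO2. Detection reagent is then added and luminescence measured.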
# * = called active by the depositor; ? = inconclusive; . = no result given; [ ] = another dose, or the depositor's remark. Unless noted, the call rests on the fitted dose curve; in most records, active means well fitted curve in the direction sought with a large enough effect; inconclusive means small, poorly fitted or top-dose-only effect, or another doubt; inactive means no such curve, though single readings can be large; an effect the other way counts as inactive or inconclusive. Potency means the concentration at half of the fitted maximal effect.
SMILES,SARS PLP yeast,Pf growth 96h,Sm TGR inh,Pf growth 48h
CC(=O)c1c(O)cc(O)c(C(C)=O)c1O,-9.1%,-10.8%,8.8%,10.4µM*
COc1cc(C)c(NC(=O)Cc2ccsc2)cc1OC,6.2%,0.0%,21.6%,0.4%
Cc1ccc(NN2C(=O)C=C(c3ccccc3)C2=O)cc1,-19.3%,44.1%,?,?
CCCn1c(=S)[nH]c2cc(C(=O)N3CCN(C4CCCCC4)CC3)ccc2c1=O,1.0%,10.4µM*,-17.1%,0.4%
O=S(=O)(c1ccc(F)cc1)N1CCCc2ccccc21,-7.5%,1.65µM*,4.3%,29.4%
Cc1nn(CCc2nn[nH]n2)c2nc(-c3ccccc3)cc(C(F)(F)F)c12,-2.4%,0.0%,-2.1%,-4.1%
COC1=C(OC)C(=O)C(CCCCCCCCCCO)=C(C)C1=O,-17.2%,6.01µM*,?,?
Cc1noc(C(=O)NCc2ccccc2)c1Cl,2.6%,-1.2%,4.6%,.
COC(=O)C1=CN(C2CC2)C=C(C(=O)OC)C1c1ccc(C(F)(F)F)cc1,0.0%,?,9.0%,?
CCOC(=O)C1C(=O)C=C(c2ccc(C)cc2)CC1c1cccc([N+](=O)[O-])c1 (stereo not drawn),24.3%,6.57µM*,-5.7%,?
CCN1CCN(CCCNC(=O)c2csc3c2CCCCC3)CC1,.,14.7µM*,3.2%,2.1%
COc1cc(C(c2c(O)nc(SC)[nH]c2=O)c2c(O)nc(SC)[nH]c2=O)cc(OC)c1OC,0.1%,-11.0%,1.78µM*,10.2%
Cc1ccc(N(CC(=O)Nc2ccc(C)c(F)c2)S(=O)(=O)c2c(C)n[nH]c2C)cc1,.,.,11.7%,.
COC(=O)C1=CN(CC2CCCO2)C=C(C(=O)OC)C1c1cc(OC)c(OC)c(OC)c1 (stereo not drawn),.,4.15µM*,0.3%,?
COc1cccc(N2CCN(c3ccc4nnc(CCC(=O)N5CCC(C)CC5)n4n3)CC2)c1,7.3%,28.8%,-17.9%,8.28µM*
COc1ccccc1OCCNC(=O)CSC(=S)N1CCCC1,-0.6%,-17.0%,1.4%,5.6%
COc1cccc(C(c2nnnn2CCc2ccccc2)N2CCN(c3ccccc3)CC2)c1OC (stereo not drawn),-41.4%,?,-35.9%,4.65µM*
O=C1CC(N2CCN(c3ccccc3)CC2)C(=O)N1c1ccc2c(c1)OCCO2 (stereo not drawn),.,12.0%,-21.8%,7.8%
COc1cc2[nH]c(=S)nc(NCc3ccccc3)c2cc1OC,-1.4%,0.522µM*,-3.4%,-18.8%
COc1ccc(Nc2nc3ccccc3c3nnc(C)n23)cc1Cl,.,.,-4.7%,.
COc1ccc(C(=O)n2c(-c3ccco3)nc3ccccc32)cc1,-16.2%,2.08µM*,1.8%,82.3%
O=C(CN1C(=O)COc2ccccc21)NCCCN1CCN(Cc2ccccc2)CC1,?,0.37µM*,-2.7%,9.6%
O=C(C(Sc1ccccc1)c1ccccc1)N1CCN(c2ccccc2)CC1 (stereo not drawn),-21.1%,?,-4.3%,?
CCC(=O)Nc1nc2c(c(=O)[nH]1)CCCC2,-4.8%,?,2.0%,-2.7%
COc1ccccc1N1CCN(S(=O)(=O)c2c(C)nc3sc(C)c(C)n3c2=O)CC1,.,.,4.0%,.
SMILES,SARS PLP yeast,Pf growth 96h,Sm TGR inh,Pf growth 48h
CCOCCc1nn2c(=O)cc(COC(=O)c3ccccc3OC)nc2s1,.,.,-4.0%,.
Cc1ccc(C(=O)N/C(=C\c2ccc(-c3ccccc3[N+](=O)[O-])o2)C(=O)NCCN(C)C)cc1,-6.2%,?,1.41µM*,1.47µM*
COc1ccc(C[C@@H]2CN3C(=NC[C@@H]3Cc3ccc(O)cc3)N2C[C@H](C)NC(=O)CCC2CCCCC2)cc1,0.9%,0.738µM*,?,1.17µM*
O=C(Nc1nc(-c2ccccn2)cs1)C1CC1,?,?,-1.2%,?
COc1cccc(NC(=O)CN(C)C(=O)c2ccc(-c3cccc(C(F)(F)F)c3)o2)c1,3.4%,0.262µM*,10.1%,0.329µM*
COC(=O)c1ccccc1NC(=O)CN(CCc1ccccc1)S(C)(=O)=O,.,4.3%,-0.1%,1.2%
CCOC(=O)c1ccc2c(c1)nc(C1CCN(S(=O)(=O)c3cccs3)CC1)n2CC,10.8%,8.28µM*,-2.3%,10.4µM*
CCC1CCCCN1CCCNC(=O)c1ccc2c(c1)N(Cc1c(F)cccc1Cl)C(=O)CS2 (stereo not drawn),-4.4%,?,-1.4%,13.1µM*
COc1cccc(C(=O)C[n+]2ccccc2/C=N/O)c1,13.6%,-21.4%,-1.0%,0.0%
CCCn1c(=O)c2sccc2n2c(CCCC(=O)NCc3ccco3)nnc12,?,14.7µM*,?,?
CCCCNc1c(-c2ccc(OC)c(SC3CCCCC3)c2)nc2cnccn12,2.9%,9.28µM*,-20.2%,10.4µM*
CN(Cc1ccccc1)Cc1c(O)ccc2c(=O)c(-c3ccccc3)c(C(F)(F)F)oc12,.,.,-4.9%,.
O=C(Nc1ccc(N2CCOCC2)c(S(=O)(=O)Nc2ccccc2Cl)c1)c1ccc(F)cc1,13.4%,.,.,.
CSc1ccccc1OCc1cc(C(=O)N2CCSCC2)no1,17.2%,0.0%,0.0%,49.6%
COC(=O)C(NS(=O)(=O)c1cccc(S(=O)(=O)NC(C(=O)OC)c2ccccc2)c1)c1ccccc1 (stereo not drawn),-13.6%,?,-17.4%,-12.9%
Cc1onc(-c2ccccc2Cl)c1C(=O)NC(=S)NCCc1ccccc1,-12.9%,32.7%,-12.4%,-19.6%
CC1CCCC(C)N1C(=O)COC(=O)c1cc(=O)[nH]c2ccccc12 (stereo not drawn),5.2%,.,.,.
COc1ccccc1NC(=O)N1CCC(c2nc3ccccc3o2)CC1,-1.8%,23.3µM*,8.9%,12.0%
COc1ccc(C2CN=NC23CCc2ccccc2C3=O)cc1 (stereo not drawn),-0.9%,?,-24.3%,13.1µM*
Cc1ccc(C(=O)CSc2ncc3c(n2)-c2ccccc2N(Cc2ccc(Cl)cc2)S3(=O)=O)cc1,.,.,1.8%,.
CCn1nc(C)c(CNC(=O)C2CCC(=O)N(Cc3ccc(Cl)cc3)C2)c1C (stereo not drawn),-0.4%,20.5%,8.0%,-10.4%
C/C=C(/C)C(=O)O[C@@H]1c2c(ccc3ccc(=O)oc23)OC(C)(C)[C@@H]1OC(=O)/C(C)=C\C,-1.8%,6.57µM*,-9.2%,6.57µM*
COc1ccccc1CN=Cc1[nH]c2ccc(Br)c(Cl)c2c1O,-34.0%,-16.4%,11.2µM*,.
COc1ccccc1CNC(=O)c1ccc(NC(=O)CC2SC(N3CCCC3)=NC2=O)cc1 (stereo not drawn),-6.0%,.,.,.
COC(=O)[C@]1(Cc2ccccc2)N[C@H](c2ccc(-c3ccc4c(c3)OCO4)cc2)[C@@H]2C(=O)N(C)C(=O)[C@@H]21,-2.3%,?,-14.6%,?
CCC(O)C1CCN(C(=O)c2cc(COc3ccc(F)cc3F)on2)CC1 (stereo not drawn),-0.2%,1.0%,-3.3%,12.4%
O=C(NC1CC1)c1ccc(CSCc2ccccc2Cl)o1,-3.9%,23.7%,?,1.85µM*
